Measurements as given in PubChem BioAssay AID720513 (Broad Institute, 2013).
Hit rate of the full screen: of about 2,100 compounds, about 480 (23%) were called active. Another 5% or so got no clear call; they are omitted.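 Rule for the calls: active = fitted curve reaches 40% activation at or below the top valid concentration, in every replicate test; inconclusive = replicate tests disagree on the call; inactive = the rest, including activity in the opposite direction.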 The list is a sample of the results. Measured potencies and affinities stand elsewhere.

experiment: PGC1a acetylation increase, cellular AlphaLISA – cell-based, cherry-picked samples, set 6, dose response (AID 720513); settings: U2OS PGC1a acetylation AlphaLISA, overnight, 0 = neutral, -100 = inhibitor control; series mostly up to 19.5 µM;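 note: cells made to overexpress flag tagged PGC1a plus GCN5 acetyltransferase by viral infection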

outcome, inactive:
Cc1noc(C)c1S(=O)(=O)Nc1ccc2c(c1)C(=O)N([C@H](C)CO)C[C@@H](C)[C@H](CN(C)Cc1ccc(C(F)(F)F)cc1)O2
O=c1oc(-c2ccccc2)nc2sc3c(c12)CCC3
CCOC(=O)c1c(C)n(C)c2cc(Br)c(O)c(O)c12
CCOC(=O)c1c2c(n(C)c1C)C(=O)C(=O)c1ccc(Br)cc1-2
O=C(Nc1ccc2c(c1)OCO2)N[C@H]1CC[C@H](CCNC(=O)C2CCC2)O[C@@H]1CO
CCOC(=O)c1c(NC(=O)c2c(Br)cnn2CC)sc(C)c1C
CCOC(=O)c1c(NC(=O)/C=C/C(=O)O)sc(C)c1-c1ccc(C(C)(C)C)cc1
CN1CCc2c(sc3c2c(NCc2ccco2)nc2nnnn23)C1
O=C(Cc1cccc(NC(=O)C2CCCN(C(=O)c3ccccc3)C2)c1)Nc1cccc(C(=O)N2CCOCC2)c1 (stereo unspecified)
CCn1cnc2cc(NCc3ccc(N(C)C)cc3)ccc21
O=C(Cc1cccc(NC(=O)C2CCN(C(=O)c3ccccc3)CC2)c1)Nc1cccc(C(=O)N2CCCCC2)c1
COc1ccc(C(=O)Nc2cc(Cl)ccc2-n2cncn2)c(OC)c1OC
Cc1noc(/C=C/N(C)C)c1S(=O)(=O)N(C)CC(=O)NC1CCCCC1
CCC(=O)N1C[C@H](C)[C@H](OC)CN(C)C(=O)c2cc(NC(=O)c3cnccn3)ccc2OC[C@@H]1C
Cc1nc2ncnn2c(C)c1CCC(=O)N1CCN(c2ccccn2)CC1
O=C(c1ccccc1-c1ccccc1)N1CCN(c2ccccn2)CC1
COc1ccc2nc(N3CCCC(C(=O)NCCCN4CCN(C)CC4)C3)sc2c1 (stereo unspecified)
Cc1ccc(S(=O)(=O)N2CCCC2CNC(=O)c2ccc(F)c(F)c2)cc1 (stereo unspecified)
COc1ccc(CCNC(=O)C2CCN(C(=O)c3ccc(F)cc3)CC2)cc1OC
COc1cccc(CNC(=O)C(=O)NCCC2CCCCN2S(=O)(=O)c2ccc(C)cc2)c1 (stereo unspecified)
Nc1cc2ccncc2c2ccccc12
Cc1cc(Sc2nnc(N)s2)c2ccccc2n1
O=c1c2cccnc2n(-c2ccccc2)n1Cc1ccc(Cl)cc1
O=C(Nc1ccc(-c2cn3c(n2)SCC3)cc1)c1ccc2ccccc2n1
COc1ccc(C(=O)Nc2cccc(NC(=O)c3ccc(OC)c(OC)c3)n2)cc1OC
CCN(CC(=O)Nc1ccccc1OC)C(=O)C1CCC1
CCc1c(C(=O)NC2CCCCC2)[nH]c(C)c1C(C)=O
CCn1c(C(=O)NC2CCC(C)CC2)cc2sccc21 (stereo unspecified)
CN(Cc1c(F)cccc1Cl)C(=O)CNC(=O)c1sc2ccccc2c1Cl
CN(Cc1c(F)cccc1Cl)c1nnnn1-c1ccccc1
CN(c1cc2c(c3c1ccn3C)C1CCC2C1)C1CCCCC1 (stereo unspecified)
CCN(CC)CCNc1nc(-c2ccc(OC)cc2)c(-c2ccc(OC)cc2)s1
CCCCNC(=O)C1CCN(Cc2ccccn2)CC1
CC1(Cc2cc(Cl)ccc2C(F)(F)F)C(=O)Nc2ccc(S(=O)(=O)NC3CCCCC3)cc21 (stereo unspecified)
N#C/C(=C(/O)c1cc2ccccc2o1)c1nc2ccccc2s1
O=S(=O)(/C(=C\c1ccc(C(F)(F)F)cc1)c1nc2ccccc2[nH]1)c1ccccc1
CC(=O)Nc1cc(OC(C)=O)c2nonc2c1OC(C)=O
Cc1ccccc1CSc1nnc(-c2ccco2)n1Cc1ccco1
COCC(=O)Nc1ccc2c(c1)OC[C@@H](C)N(CCc1ccccc1)C[C@H](C)[C@@H](OC)CN(C)C2=O
Cc1cccc(-n2c(=O)cc(N3CCN(c4ccc(F)cc4)CC3)[nH]c2=O)c1
CC(C)c1nnc(NC(=O)CCS(=O)(=O)c2nc(-c3cccs3)cc(C(F)(F)F)n2)s1
COC(=O)c1ccc(CSc2nc3c(cnn3-c3ccc(Cl)cc3)c(=O)[nH]2)o1
CC(=O)N1CCN(S(=O)(=O)c2cccc(C(=O)Nc3ccc4c(c3)OCO4)c2)CC1
O=C(NCc1ccc2c(c1)OCO2)C1CCN(S(=O)(=O)c2cccs2)CC1
Cc1cc(C)n(-c2nc(O)cc(=O)[nH]2)n1
C[C@H]1CN([C@@H](C)CO)C(=O)CCCn2nncc2CO[C@@H]1CN(C)C(=O)Nc1ccccc1
O=C(Cc1ccc(Cl)cc1)Nc1ncccn1
NS(=O)(=O)c1cccc(NC(=O)CSc2ccccn2)c1
CC(C)OC(=O)c1c(F)c(F)c(N2CCOCC2)c(F)c1F
Cc1noc(C)c1S(=O)(=O)N(C)C[C@H]1Oc2ccc(NC(=O)Nc3ccccc3)cc2CC(=O)N([C@H](C)CO)C[C@H]1C
CCC(CC)NC(=O)Cc1ccc(S(=O)(=O)N2CCOCC2)s1
O=S(=O)(c1ccc(Br)s1)N1CCN(Cc2ccc3c(c2)OCO3)CC1
Cc1cccnc1C(NC(=O)C1CCN(Cc2cn(C)c3ccccc23)CC1)c1ccc(Cl)cc1 (stereo unspecified)
Cc1c(/C(O)=C2\C(=O)C(=O)N(CCCN(C)C)C2c2ccccc2)cnn1-c1ccccc1 (stereo unspecified)
CC1CN(c2oc(-c3cccs3)nc2C#N)CC(C)O1 (stereo unspecified)
COc1ccc(C2=NOC(C(=O)Nc3cccnc3)C2)cc1 (stereo unspecified)
Cc1ccc(CNC(=O)c2ccc(CS(=O)(=O)c3ccccc3)o2)cc1
O=C(c1cccc(F)c1)N1CCN(C(=O)c2cc(-c3ccc(Cl)cc3Cl)on2)CC1
C[C@H](CO)N1C[C@H](C)[C@@H](CN(C)CC2CCOCC2)Oc2ncc(Br)cc2C1=O
O=c1c(Cl)c(NCCCO)cnn1-c1nc2ccccc2[nH]1
COc1ccc(C(=O)Sc2nncc3ccccc23)cc1
COc1ccc(Nc2ccnc3ccccc23)cc1
CC(=O)Nc1ccc(Oc2sc(C(=O)c3ccccc3)c(N)c2C#N)cc1
Brc1ccc2ncnc(NCc3ccccc3)c2c1
COc1ccc(NC(=O)CN(C)C(=O)CCNC(=O)c2ccccc2OC)cc1
c1ccc(CNc2ncnc3nc[nH]c23)cc1
